# Source: PubChem BioAssay
# FMDV antiviral – Primary qHTS Assay for Foot and Mouth Disease Virus Antivirals against NCGC Sytravon and CBC Compound Libraries: Firefly Luciferase Signal | FMDV antiviral cell assay, firefly luciferase signal | Potency, µM (top dose mostly 57.5 µM), inactives show top-dose activity change, negative = inhibition, usual class: inhibitors | 120,000 compounds, 0.23% hits; further: nearly all actives have a fitted effect of over 60% in size
# FMDV RLuc – Primary qHTS Assay for Foot and Mouth Disease Virus Antivirals against NCGC Sytravon and CBC Compound Libraries: Renilla Luciferase Signal; FMDV replicon cells, Renilla luciferase signal; Potency, µM (top dose mostly 57.5 µM), for the others: at the top dose activity change, negative = inhibition, actives largely listed as inhibitors; 120,000 compounds, 0.32% hits; AID 1745857, 2022; further: nearly all actives have a fitted effect of over 55% in size
# Active calls of the source: *; ? = inconclusive; [ ] = dose if it differs, or a comment. In the library only some 0.51% were active in any assay of this set; here they are far more common. The call rests on the fitted dose curve. On the % scale 0 is the no-effect control and ±100 the full control effect; potency means the concentration at half of the fitted maximal effect.
SMILES,FMDV antiviral,FMDV RLuc
CCN(CC)CCN1Cc2c(sc(C)c2C)N(C(=O)c2ccc(OC)cc2)C1,163%,0%
O=C1c2c(O)ccc(O)c2C(=O)c2c(NCCNCCO)ccc(NCCNCCO)c21,28µM*,?
CCc1ccccc1Nc1nc(-c2c(C)nc3sccn23)cs1,-25%,?
Cc1ccc(C(=O)Nc2nc(-c3nnn(-c4cccc(Cl)c4C)c3C)ns2)cc1C,3.5µM*,5µM*
O=C(O)c1cccnc1Sc1ccccc1F,-8%,2%
CCCc1nnc2sc(COc3ccc(Br)cc3)nn12,5%,-5%
CCOC(=O)CCc1c(C)c2ccc(OCC(=O)C(C)(C)C)c(C)c2oc1=O,2.8µM*,18%
Cc1ccccc1C(=O)Nc1ccc(NC(=O)c2ccco2)cc1O,137%,14%
CC(CN1CCCCC1)OC(=O)c1cc(C(C)(C)C)cc(C(C)(C)C)c1 (stereo unspecified),-1%,-6%
O=[N+]([O-])c1ccc(C(=C(c2ccccc2)c2ccccc2)c2ccc([N+](=O)[O-])cc2)cc1,2.5µM*,3.2µM*
Cc1cc(N2CCCCC2)nc(Nc2ccc(NC(=O)Cc3ccccc3)cc2)n1,14µM*,13µM*
Cc1ccc(OCC(=O)NCc2nncn2C)c(C)c1,26%,-1%
CC(C)Cc1nn2c(=O)cc(CSCC(=O)Nc3cccc4ccccc34)nc2s1,-3%,-10%
CCOc1ccc(C(=O)Nc2ccc(-n3nncc3-c3ccc(OC)cc3)cc2)cc1,-14%,-5%
CCc1ccc(-c2nnn(CC(=O)N3CCCC3c3ccc4c(c3)OCCO4)n2)cc1 (stereo unspecified),-12%,-16%
COc1ccc(-c2noc(CCCC(=O)Nc3ccc(S(=O)(=O)N4CCCCCC4)cc3)n2)cc1,32µM*,?
C=C(COC(C)=O)C1Cc2c(ccc3c2OC2COc4cc(OC)c(OC)cc4C2C3=O)O1 (stereo unspecified),?,0.2µM*
CCCOc1ccc(C(=O)Nc2ccc(NC(=O)c3ccc(Br)cc3)cc2)cc1,7%,-8%
O=C(CSc1nc(=O)n(Cc2cccnc2)c2c1CCC2)Nc1cccc(Cl)c1,-3%,19%
O=C(CSc1nnnn1C1CC1)N1CCCC1c1ccc2c(c1)OCCO2 (stereo unspecified),4%,-5%
Cc1cc2ccccc2n1-c1ccc(C(=O)N2CCC(C(=O)NCc3ccc(Cl)cc3)CC2)s1,25µM*,?
CCOC(=O)CS(=O)(=O)c1nc(-c2ccc(F)cc2)cc(C(F)(F)F)n1,?,28µM*
COCCN1C(=O)c2n[nH]c(-c3ccco3)c2C1c1ccc(C(=O)OC)cc1 (stereo unspecified),-5%,3%
O=C(Nc1nc(-c2cccc3ccccc23)cs1)c1cccs1,13µM*,?
O=C(NC1CCCCCC1)c1ccc2ncsc2c1,101%,21%
SMILES,FMDV antiviral,FMDV RLuc
O=C(Nc1ccc(Br)cc1)c1cccc(S(=O)(=O)N2CCc3ccccc32)c1,32µM*,4µM*
O=C(Nc1ccc(Cl)cc1)Nc1ccc(Cl)c(C(F)(F)F)c1,?,7.1µM*
O=C(COC(=O)c1ccccc1C(=O)c1ccc(Cl)c([N+](=O)[O-])c1)NC12CC3CC(CC(C3)C1)C2,11%,1%
Cc1ccc(C)c(C(=O)COC(=O)COc2ccc(C3SCCCS3)cc2)c1,-2%,-9%
CC(=O)OC1CC(OC2C(O)CC(OC3C(O)CC(OC4CC(O)C5(C)C(CC[C@@H]6[C@@H]5CCC5(C)C(C7=CC(=O)OC7)CCC65O)C4)OC3C)OC2C)OC(C)C1O (stereo partly specified),0.56µM*,0.89µM*
N#Cc1c(NC(=O)c2ccnn2C(F)F)sc2c1CCCC2,?,3.2µM*
COc1cc(CNC(=O)c2ccc3nc(CCc4ccccc4)oc3c2)cc(OC)c1OC,-24%,15%
CCC(Oc1ccc(F)cc1)C(=O)Nc1cc(-c2ccc(C)cc2)no1 (stereo unspecified),-2%,-4%
COc1ccc(F)c(CNCCc2c(C)[nH]c3ccc(OC)cc23)c1,-14%,8%
CCC1CN(C(=O)N2CCC(C(=O)NCc3ccccc3C)CC2)c2ccccc2O1 (stereo unspecified),-14%,17%
c1coc(CNCCSCc2cccs2)c1,3%,4%
O=C(Nc1ccccn1)c1ccc(C2SCCCS2)cc1,13µM*,22%
Cc1ccc(C)c(-c2cc(C(=O)O)c3cc(C)cc(C)c3n2)c1,-22%,-19%
Cn1c(=O)c2c(ncn2Cc2cccc3ccccc23)n(C)c1=O,?,5.6µM*
CCN(CC)S(=O)(=O)c1ccc(NC(=O)Cc2cn3ccsc3n2)cc1,8%,23%
CNc1nc2c(c(=O)n(C)c(=O)n2C)n1CC(O)COc1ccc(OC)cc1 (stereo unspecified),?,22µM*
Cc1sc(-c2cscn2)cc1Br,39%,0%[1.06 µM]
Cc1ccc(NC(=O)N2CCN(c3cc(-c4noc(C)n4)ccc3C)CC2)c(C)c1,11%,-4%
CCS(=O)(=O)N1CCC(C(=O)N2CCN(c3cc(Cl)ccc3C)CC2)CC1,-19%,-25%
CCCNC(=O)c1ccc(CSc2nc3cccnc3n2Cc2ccc(OC)cc2)cc1,32%,11%
CC(=O)c1ccc(OCCOc2ccccc2Cl)cc1,75%,29%
CC(=O)c1ccc(S(=O)(=O)N2CCn3cccc3C2c2ccc(F)c(F)c2)cc1 (stereo unspecified),-9%,23%
